Inconclusive results are not listed. Values without a mark were called inactive. The source made the active and inactive calls. The call rests on the fitted dose curve; in most records, active means well fitted inhibition curve with a large enough effect; inconclusive means small, poorly fitted or top-dose-only effect; inactive means flat fitted curve, though single readings scatter.
The compounds below were run against Luciferin 4-monooxygenase (Photinus pyralis) (UniProt P08659) (assay: FLuc inhibitory activity for the follow-up compounds in a biochemical assay with 1mM ATP). Conditions: purified P. pyralis luciferase, luminescence; series mostly up to 57.5 µM; activity change, negative = inhibition: at the top concentration.
Luciferin 4-monooxygenase (Photinus pyralis), sequence (P08659 whole entry, looked up): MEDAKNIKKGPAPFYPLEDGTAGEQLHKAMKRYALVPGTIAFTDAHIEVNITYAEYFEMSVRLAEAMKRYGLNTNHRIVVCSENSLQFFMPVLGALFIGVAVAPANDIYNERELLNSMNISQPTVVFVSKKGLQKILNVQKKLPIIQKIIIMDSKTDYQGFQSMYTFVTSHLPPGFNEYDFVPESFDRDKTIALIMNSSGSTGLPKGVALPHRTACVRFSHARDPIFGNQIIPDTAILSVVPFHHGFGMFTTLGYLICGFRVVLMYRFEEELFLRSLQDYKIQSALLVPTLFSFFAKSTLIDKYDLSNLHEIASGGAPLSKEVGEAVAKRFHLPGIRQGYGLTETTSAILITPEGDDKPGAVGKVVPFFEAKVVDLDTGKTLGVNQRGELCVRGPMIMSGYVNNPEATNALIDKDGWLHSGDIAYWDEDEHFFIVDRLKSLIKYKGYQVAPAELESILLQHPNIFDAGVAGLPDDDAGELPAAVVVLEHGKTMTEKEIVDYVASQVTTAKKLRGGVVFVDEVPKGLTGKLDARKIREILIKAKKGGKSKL
Text: NCGC Assay Overview: Firefly (Photinus pyralis) luciferase is one of the most commonly used transcriptional reporters. It is considered one of the more dynamically responsive reporters - that is, responsive to changes in reporter transcription - as it requires no post-translational modifications and is enzymatically active directly after protein synthesis (Wood, 1998). With no endogenous expression in mammalian cells and without the requirement of external excitation, it offers very little background signal, thus generally providing excellent signal to background for most assays. Previous profiling work to determine the prevalence of compounds that affect FLuc enzymatic activity (PubChem AID 411) identified that ~3% of the MLSMR library (then at ~72K) inhibited FLuc. […] Of the compounds identified in this profile that inhibited FLuc, 151 compounds were selected for further analysis, in an effort to better understand their mode of inhibiting FLuc. The assay described here was to determine the activity of the compounds in a FLuc assay that contained a KM concentration of D-luciferin and a high concentration (1mM) of ATP.
NCGC Assay Protocol Summary: Reagents: 50mM Tris acetate, pH 7.5; 10mM Mg acetate; 10uM D-luciferin (Sigma #L9504); 1mM ATP; 0.01% Tween-20; 0.05% BSA; 10nM P. pyralis luciferase (Sigma #L9506) Control compounds used were two known firefly luciferase inhibitors (3-(5-(3-chlorophenyl)-1,2,4-oxadiazol-3-yl)benzoic acid and 5-(2-fluorophenyl)-3-phenyl-1,2,4-oxadiazole), and DMSO. Three microliters containing firefly luciferase substrates in buffer (final concentrations: 50mM Tris acetate, pH 7.5, 10mM Mg acetate, 0.01% Tween-20, 0.05% BSA, 10uM D-luciferin, 1mM ATP) are dispensed into each well of a Greiner white, solid-bottom 1536-well format plate using a flying reagent dispenser (FRD). These assay plates were then treated with 23nL of compound or DMSO using a Kalypsys pin tool, which allows for delivery of a 12-point intraplate titration of each compound to the assay plate (quantitative HTS), with a final compound concentrations ranging from approximately ~60uM to 0.3nM. One microliter of firefly luciferase in […] Tris-acetate buffer was then delivered by FRD to each well for a final enzyme concentration of 10nM. Luciferase activity was then measured using a ViewLux CCD imager (PerkinElmer), with an average exposure time of 2-30 seconds (2X binning, medium/high gain).

| SMILES | Potency | activity change, negative = inhibition |
| --- | --- | --- |
| CN=c1scc(-c2ccccc2F)n1/N=C/c1ccc[nH]1 | 0.058 µM (active) |  |
| CCOc1c(Cl)cc(C(=O)Nc2ccccc2C(=O)O)cc1Cl | 18.3 µM (active) |  |
| Cc1ccc(C(=O)O/N=C(\N)c2ccccn2)cc1 | 0.0073 µM (active) |  |
| CC(C)Oc1ccc(C(=O)Nc2ccc(-c3nc4ccccc4s3)cc2)cc1 |  | -9.43% |
| O=C(Cc1ccccc1)Nc1ccc(C(=O)Nc2ccccc2C(=O)O)cc1 | 20.6 µM (active) |  |
| Cc1c(NS(C)(=O)=O)cccc1-c1nc2ccccc2s1 | 10.3 µM (active) |  |
| Oc1ccc(-c2nc3ccccc3s2)c(O)c1 | 2.59 µM (active) |  |
| CC(C)(C)C(=O)Nc1ccc(-c2nc3ccccc3s2)cc1 | 0.0259 µM (active) |  |
| COc1ccc(C(=O)Nc2ccccc2C(=O)N/N=C/c2ccc(O)c(OC)c2)cc1 | 0.0146 µM (active) |  |
| COc1ccccc1C(=O)Nc1ccc(C(=O)O)cc1 |  | -2.29% |
| Nc1cccc(-c2nc3ccc(N)cc3s2)c1 | 0.116 µM (active) |  |
| CN(C)c1cccc(C(=O)Nc2ccc(-c3nc4ccccc4s3)cc2)c1 | 0.819 µM (active) |  |
| Cc1ccc2sc(-c3ccc(N)cc3)nc2c1 | 0.0366 µM (active) |  |
| O=C(O)c1ccc(NC(=O)c2cccc(C(=O)Nc3ccc(C(=O)O)cc3)c2)cc1 |  | 0.635% |
| CCOc1ccc2nc(NC(=O)c3cc([N+](=O)[O-])ccc3N3CCOCC3)sc2c1 |  | 0% |
| Cc1ccc(C(=O)Nc2ccc(C(=O)O)cc2)cc1S(=O)(=O)NCc1ccccc1 |  | 8.97% |
| O=C(O)c1ccc(NC(=O)c2ccccc2NC(=O)c2ccccc2Cl)cc1 |  | -2.01% |
| Cc1ccc(C(=O)Nc2cccc(C(=O)O)c2)cc1 | 0.651 µM (active) |  |
| CCCOc1cccc(C(=O)Nc2ccc(-c3nc4ccccc4s3)c(Cl)c2)c1 |  | 2.04% |
| O=C(Nc1ccccc1C(=O)O)c1cccc(NC(=O)c2ccccc2Cl)c1 | 20.6 µM (active) |  |

| SMILES | Potency | activity change, negative = inhibition |
| --- | --- | --- |
| CC(C)CC(=O)Nc1cccc(C(=O)Nc2ccccc2C(=O)O)c1 | 18.3 µM (active) |  |
| COc1ccc(-c2nc3ccccc3s2)cc1NC(=O)c1ccc(F)cc1 |  | -4.53% |
| CCOc1ccc(C(=O)Nc2cccc(C(=O)O)c2)cc1Cl | 0.58 µM (active) |  |
| Nc1ccc(C(=O)Nc2ccccc2C(=O)O)cc1 | 14.6 µM (active) |  |
| COc1ccc2nc(NC(=O)c3ccc(S(=O)(=O)N4CCCC(C)C4)cc3)sc2c1 (stereo not given) |  | 2.45% |
| CCOC(=O)N1CCN(CC(=O)Nc2nc3ccc(OC)cc3s2)CC1 |  | -4.98% |
| O=C(Nc1ccccc1C(=O)O)c1cccc(S(=O)(=O)N2CCCC2)c1 | 16.3 µM (active) |  |
| O=C(O)c1cccc(NC(=O)c2cccc(NC(=O)C3CCCO3)c2)c1 (stereo not given) | 4.11 µM (active) |  |
| Cc1ccc(C(=O)Nc2ccc(C(=O)O)cc2)cc1S(=O)(=O)Nc1ccccc1 |  | 3.68% |
| COc1ccc2nc(NC(=O)c3ccc4ncsc4c3)sc2c1 | 1.46 µM (active) |  |
| CN(C)S(=O)(=O)c1ccc(C(=O)Nc2ccccc2C(=O)O)cc1 | 32.6 µM (active) |  |
| COc1ccc(CC(=O)Nc2ccc(-c3nc4ccccc4s3)c(C)c2)cc1 | 18.3 µM (active) |  |
| Cc1ccc2nc(-c3ccc(NC(=O)CN4CCN(C(=O)c5ccco5)CC4)cc3)sc2c1 | 4.11 µM (active) |  |
| Cc1ccc2nc(-c3ccc(N)cc3)sc2c1 | 0.0231 µM (active) |  |
| Nc1ccccc1C(=O)Nc1cccc(C(=O)O)c1 | 3.66 µM (active) |  |
| O=C(O)c1cccc(NC(=O)c2cccc(S(=O)(=O)N3CCc4ccccc43)c2)c1 | 18.3 µM (active) |  |
| O=C(Nc1ccccc1C(=O)O)c1ccc(Cl)c(S(=O)(=O)N2CCOCC2)c1 | 10.3 µM (active) |  |
| COc1ccc2nc(NC(=O)Cc3cccs3)sc2c1 | 4.11 µM (active) |  |
| COc1ccc(Br)cc1C(=O)Nc1ccc(C(=O)O)cc1 |  | -16.8% |
| CCOc1ccc2nc(NC(=O)c3ccccn3)sc2c1 | 0.13 µM (active) |  |
